Screens as filed in PubChem.
Tau fibril ThT: tau fibrillization inhibition (ThT binding) | P10636 | recombinant tau K18 P301L, heparin-induced fibrillization, ThT fluorescence | Potency, µM (series often up to 57.4 µM), for inactives: at the top dose activity, negative = inhibition, actives largely listed as inhibitors | 270,000 compounds, 2.1% hits; also: potency is read from the fitted curve at half-maximal effect; nearly all actives have a fitted effect of over 55% in size
Target sequence (P10636 561-689 P618L limits assumed): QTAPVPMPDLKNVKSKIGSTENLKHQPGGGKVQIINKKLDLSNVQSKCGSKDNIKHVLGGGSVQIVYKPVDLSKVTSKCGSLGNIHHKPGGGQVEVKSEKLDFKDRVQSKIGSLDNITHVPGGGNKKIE
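K18 P301L tau (15 uM + 0.24 uM Alexa 594-tagged), heparin 20 uM, NaOAc pH 7, 6 h 37 C; ThT 30 uM, 1 h RT, ex 450/em 510 nm.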
Tau fluor cs: counter-screen for tau fibril formation inhibitors. tau K18 P301L Alexa594 fluorescence, heparin fibrillization. Potency, µM (highest dose often 57.7 µM), for the others: at the highest dose activity change, negative = decrease. 280,000 compounds, 0.93% hits; also: potency is read from the fitted curve at half-maximal effect; nearly all actives have a fitted effect of over 55% in size
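Human tau K18 P301L (15 uM unlabeled, 0.24 uM Alexa 594-labeled) in 100 mM sodium acetate pH 7 with 20 uM heparin, 6 hr at 37 C. ThT 30 uM added, 1 hr ambient; Alexa 594 FP and total fluorescence read at 555/632 nm.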
FBPA coupling cs: counter-screen for Giardia aldolase inhibitors: coupling enzyme system; coupling enzyme system counterscreen, AmpLite Red fluorescence; activity change, negative = inhibition, % at 58.2 µM, hits read low; 290,000 compounds, 0.67% hits; in the data active = activity change below about -30%
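Final compound at 57.5 uM, incubated 10 min at RT with coupling enzyme reagent (glyceraldehyde-3-phosphate), then 20 min with substrate and AmpLite Red detection. Fluorescence read at 525/598 nm; tests interference with the coupling assay, not aldolase inhibition.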
Tau fibril FP: inhibitors of human tau fibril formation | K18 P301L tau heparin fibrillization, Alexa594 FP, 6 h | Potency, µM (series often up to 57.7 µM), without a hit: at the top dose activity, negative = inhibition, most hits filed as inhibitors | 280,000 compounds, 0.39% hits; also: potency is read from the fitted curve at half-maximal effect; nearly all actives have a fitted effect of over 55% in size
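K18 P301L tau (15 uM unlabeled/0.24 uM Alexa 594-labeled, final) + compound + heparin 20 uM final; 100 mM NaOAc pH 7; 6 hr 37 C; ThT 30 uM final added, 1 hr RT; FP ex 555/em 632 nm.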
Sfp inh: Sfp phosphopantetheinyl transferase inhibition. Biochemical Sfp PPTase activity, qHTS. Potency, µM, inactives show largest response in the series, negative = inhibition, usual class: inhibitors. 310,000 compounds, 3.5% hits. AID 1490;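 also: the enzyme is Sfp with the accession as filed and its product quenches rhodamine fluorescence; potency is read from the fitted curve at half-maximal effect; 0% = enzyme reaction without inhibitor and -100% = no enzyme wells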
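Reaction rates are the 30-min fluorescence difference (ex 525, em 598 nm) in wells containing 15 nM Sfp, 5 uM rhodamine-CoA and 12.5 uM BHQ-2-YbbR at pH 7.6 with 10 mM MgCl2.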
* marks the source's active call; other numbers are inactive results; [ ] = another dose, or the depositor's remark. Rows were chosen to be rich in hits. Some 5.2% of all compounds tested hit in one or more screens of this group. Unless noted, calls follow the shape of the dose curve; as a rule, active = well fitted curve in the direction sought with a large enough effect; inconclusive = small, poorly fitted or top-dose-only effect, or another doubt; inactive = no such curve, though single readings can be large; an effect the other way counts as inactive or inconclusive. Unless noted, % is scaled to controls: 0 for no effect and ±100 for the full control effect.

Screening COc1cc(/C=C(\C#N)C(=O)c2ccc(O)c(O)c2)cc(I)c1O returned Tau fibril ThT 8.9µM*, Tau fluor cs inconclusive and Tau fibril FP 3%.
CNc1nc2[nH]c(=O)c3c(c2s1)OC(N)=C(C#N)C3c1cccc(F)c1 (stereo not drawn) was read as Tau fibril ThT 1%, Tau fluor cs 1%, FBPA coupling cs -51*, Tau fibril FP -3% and Sfp inh 79µM*.
`COC(=O)[C@H]1[C@H]2C[C@@H]3c4[nH]c5ccccc5c4CCN3C[C@H]2C[C@@H](OC(=O)c2cc(OC)c(OC)c(OC)c2)[C@@H]1OC` gave Sfp inh 29%.
`Clc1cccc(CSc2nnc(-c3cccnc3)n2Cc2ccco2)c1` gave Tau fibril ThT 1%, Tau fluor cs -1%, FBPA coupling cs -20, Tau fibril FP 2% and Sfp inh 50µM*.
For CSc1ccc(CCNC(=O)c2ccc3c(c2)nc2n3CCCCC2)cc1 the results were Tau fibril ThT inconclusive, Tau fluor cs 0% and Tau fibril FP -1%.
COc1ccc(Nc2cc(C)c3cc(NC(=O)c4cc(OC)cc(OC)c4)ccc3n2)cc1 was read as Tau fibril ThT 11µM*, Tau fluor cs 13µM*[quencher] and Tau fibril FP inconclusive.
For Nc1c(C(=O)O)sc2nc(-c3ccccc3)c3c(c12)CCCC3 the results were Tau fibril ThT inconclusive, Tau fluor cs -19%, FBPA coupling cs 12, Tau fibril FP -9% and Sfp inh 35µM*.
N#C/C(=C\c1ccc(O)c(O)c1)C(=O)Nc1ccccc1 was read as Tau fibril ThT 13µM*, Tau fluor cs inconclusive, FBPA coupling cs -3, Tau fibril FP 13% and Sfp inh -17%.
For NS(=O)(=O)c1ccc(CCNCc2cc(Br)ccc2OCc2ccccc2F)cc1 the results were Tau fibril ThT -18%, Tau fluor cs -26%, FBPA coupling cs 0, Tau fibril FP -8% and Sfp inh 50µM*.
`COc1ccc2[nH]cc(CCNc3ncncc3-c3ccc(C(=O)N(C)C)cc3)c2c1` gave FBPA coupling cs 0 and Sfp inh -23%.
`COc1ccc(NC(=O)c2ccco2)cc1NC(=O)c1ccco1` gave Tau fibril ThT -11%, Tau fluor cs -3%, FBPA coupling cs -3, Tau fibril FP 1% and Sfp inh 5%.
For Oc1ccc(N2CCN(C(c3cccs3)c3nnnn3CCc3ccccc3)CC2)cc1 (stereo not drawn) the results were Tau fibril ThT inconclusive, Tau fluor cs inconclusive, FBPA coupling cs -7, Tau fibril FP 0% and Sfp inh 50µM*.
Screening COC(=O)N/N=C/c1cc(Br)ccc1O returned Tau fibril ThT inconclusive, Tau fluor cs 0%, FBPA coupling cs 1, Tau fibril FP 7% and Sfp inh -7%.
`O=c1cc(CSc2ncn[nH]2)[nH]c2c(Cl)cccc12` gave Tau fibril ThT -1%, Tau fluor cs -1% and Tau fibril FP 4%.
Oc1c(Br)cc(Br)cc1C=Nc1ccc2c(c1)OCO2 was read as Tau fibril ThT 20µM*, Tau fluor cs -7%, FBPA coupling cs -3, Tau fibril FP inconclusive and Sfp inh -4%.
For CCOC(=O)c1nc(N2CCN(c3ccc(F)cc3)CC2)c2c(C)noc2n1 the results were Tau fibril ThT -1%, Tau fluor cs -2% and Tau fibril FP -1%.
Clc1ccc2c(c1)C(N1CCNCC1)Cc1ccccc1S2 (stereo not drawn) was read as Tau fibril ThT inconclusive, Tau fluor cs -11%, FBPA coupling cs 2, Tau fibril FP -7% and Sfp inh -16%.
For O=C(CSc1ncc(-c2ccccc2)[nH]1)Nc1ccc(Cl)cc1 the results were Tau fibril ThT -9%, Tau fluor cs 14µM*[quencher] and Tau fibril FP -12%.
`Cc1cccc(-n2ccnc2SCC(=O)Nc2ccccc2C(F)(F)F)c1` gave Tau fibril ThT -11%, Tau fluor cs -12% and Tau fibril FP -2%.
